Assay results taken from PubChem BioAssay (NCATS).
Records with an inconclusive call do not appear. Entries that show only a call come without a potency. The source made the active and inactive calls. Calls come from the whole dose curve; as a rule, active = well fitted cell-killing curve with a large enough effect; inconclusive = small, poorly fitted or top-dose-only effect; inactive = no such curve, though single readings can be large or run the other way.

Test: qHTS of pediatric cancer cell lines to identify multiple opportunities for drug repurposing: Primary screen for OHS-50 cells (AID 1347103); note: nearly all actives have a fitted effect of over 40% in size
Details: OHS-50 osteosarcoma viability, CellTiter-Glo luminescence, 48 h; series mostly up to 57.3 µM
From the text: Drug repurposing or repositioning has been offered as a strategy for drug development in oncology programs. This approach has special potential for childhood cancers and other rare or orphan diseases, where the expected return on new drug development has been a disincentive to pharmaceuticals.
In this project we exploit the poly-pharmacology of drugs to discover new indications via phenotypic screening of a panel of 19 well-characterized cell lines derived from solid tumors seen in children and adolescents. The goal is to identify approved drugs with previously unrecognized anticancer properties that has the potential to reveal new mechanisms and biological processes involved in carcinogenesis or drug resistance. We employed a titration-based paradigm (quantitative high-throughput screening or qHTS), where all compounds were tested at multiple concentrations for their effect on cell viability. Concentration-response curves (CRCs) were derived directly from the primary screen, and both potency and efficacy values were used to identify compounds with robust bioactivity profiles. We screened the NIH Chemical Genomics Center (NCGC) Pharmaceutical Collection (NPC) and Mechanism Interrogation Plate (MIPE) small molecule collections of approved and investigational compounds against these cell lines; and measured metabolically active cells after 48 hours of compound treatment as a proxy for cell viability.
Assay Submitter: Nathalia J. Martinez, National Center for Advancing Translational Sciences, National Institutes of Health, Rockville, MD, USA; email: natalia.martinez@nih.gov
[1] Shen, M et al. Quantitative high-throughput phenotypic screening of pediatric cancer cell lines identifies multiple opportunities for drug repurposing. Oncotarget 2017 Dec 19;9(4):4758-4772. PMID 29435139.
The cells were obtained from University of North Carolina (UNC), Pediatric Preclinical Testing Program (PPT), and Coriell Institute (CI).
qHTS cell viability assay:
Cells were assayed in growth media at a density of 500-1,000 cells/well. Five microliters of cells were dispensed into 1,536-well, white, solid-bottom, TC-treated plates (Greiner Bio One) using a multidrop dispenser and incubated at 37 degrees C, 5% CO2, under a humidified atmosphere for 5 hours. Twenty-three nanoliters of compounds and controls (neutral control DMSO or positive control bortezomib at final concentration of 2.3 µM) were subsequently transferred by Kalypsys pintool. For primary screens, the MIPE collection was tested at 11-point dilutions (final concentrations range from 0.78 nM to 46 µM) and the NPC collection at 8-point dilutions (final concentrations range from 0.59 nM to 46 µM). Compounds tested in follow-up screens were assayed at 11-point dilutions. Cells were incubated for 48 hours, followed by addition of 3 µL of CellTiter-Glo (Promega). After a 15 min incubation at room temperature, samples were analyzed for luminescence intensity using a ViewLux High-throughput CCD imager equipped with clear filters.
Potency is the fitted concentration of half-maximal effect.

Question: For CN(C)CCC[C@@]1(c2ccc(F)cc2)OCc2cc(C#N)ccc21, which Potency is on record?
Answer: inactive

Question: Which Potency does the source give for CCNC(=O)NCc1cccc(Cl)c1 here?
Answer: inactive

Question: Which Potency does the source give for CCCCC(CC)COC(=O)c1ccc(N(C)C)cc1 (stereo not given) here?
Answer: inactive

Question: For COP(=O)(OC)OC(c1ccc(Cl)cc1)P(=O)(OC)OC (stereo not given), which Potency is on record?
Answer: inactive

Question: For CC(C)(C)NC[C@H](O)COc1nsnc1N1CCOCC1, which Potency is on record?
Answer: inactive

Question: Which Potency does the source give for COc1cc(C(=O)N2CCCCCCC2)cc(OC)c1OC here?
Answer: inactive

Question: Which Potency does the source give for COc1ccc2c(c1)c1c3n2CCN(C)C3=NCC1 here?
Answer: inactive

Question: With CCOCCn1c(N2CCCN(C)CC2)nc2ccccc21 as the compound, how does the Potency read?
Answer: inactive

Question: For CNCCCCOc1ccccc1Cc1ccccc1, which Potency is on record?
Answer: 17.4 µM (active)

Question: With Cc1ccccc1OCC(O)CO (stereo not given) as the compound, how does the Potency read?
Answer: inactive

Question: For COc1ccc(/C=N/NC(=O)c2ccncc2)cc1OC, which Potency is on record?
Answer: inactive

Question: For COc1cc(O)c(C(=O)c2ccccc2)cc1S(=O)(=O)O, which Potency is on record?
Answer: inactive

Question: With Cc1cc(-c2ccccc2)nnc1NCCN1CCOCC1 as the compound, how does the Potency read?
Answer: inactive

Question: With COc1ccc(CCN(C)CCCN2CCc3cc(OC)c(OC)cc3CC2=O)cc1OC as the compound, how does the Potency read?
Answer: inactive

Question: For C[N+]12CCC(CC1)C(OC(=O)C(O)(c1ccccc1)c1ccccc1)C2 (stereo not given), which Potency is on record?
Answer: inactive

Question: Which Potency does the source give for FC1(F)C(F)(F)C(F)(F)C2(F)C(F)(F)C(F)(F)C(F)(F)C(F)(F)C2(F)C1(F)F (stereo not given) here?
Answer: inactive

Question: Which Potency does the source give for NC(=S)N/N=C/c1cccnc1 here?
Answer: inactive

Question: Which Potency does the source give for Nc1ccc(S(=O)(=O)Nc2cnc3ccccc3n2)cc1 here?
Answer: inactive

Question: Which Potency does the source give for O=C(O)CCNC(=O)c1ccccc1 here?
Answer: inactive

Question: For O=[N+]([O-])c1ccc(/C=N\O)o1, which Potency is on record?
Answer: inactive

Question: For OC[C@H]1O[C@@H](Oc2ccc(O)cc2)[C@H](O)[C@@H](O)[C@@H]1O, which Potency is on record?
Answer: inactive

Question: Which Potency does the source give for CNCCc1ccccn1 here?
Answer: inactive

Question: Which Potency does the source give for CCCCCCCC/C=C\CCCCCCCCN here?
Answer: inactive

Question: For CC(=O)OCC1=C(C(=O)O)N2C(=O)[C@@H](NC(=O)CSc3ccncc3)[C@H]2SC1, which Potency is on record?
Answer: inactive

Question: For O=C(NCCc1c[nH]c2ccccc12)c1cccnc1, which Potency is on record?
Answer: inactive

Question: Which Potency does the source give for NS(=O)(=O)Cc1noc2ccccc12 here?
Answer: inactive

Question: Which Potency does the source give for COc1cc(C)nc(-n2nc(C)cc2OC)n1 here?
Answer: inactive

Question: With Cc1cccc(C)c1NC(=O)CN1CCCC1 as the compound, how does the Potency read?
Answer: inactive

Question: With CN1CCC[C@@H]1CCO[C@](C)(c1ccccc1)c1ccc(Cl)cc1 as the compound, how does the Potency read?
Answer: 15.5 µM (active)

Question: With CC(=C(CCOC(=O)C(C)C)SSC(CCOC(=O)C(C)C)=C(C)N(C=O)Cc1cnc(C)nc1N)N(C=O)Cc1cnc(C)nc1N as the compound, how does the Potency read?
Answer: inactive

Question: Which Potency does the source give for C[C@@]12C(=O)OC(=O)[C@]1(C)C1CCC2O1 here?
Answer: 1.74 µM (active)

Question: With C[N+]1(C)CCC(=C(c2ccccc2)c2ccccc2)CC1 as the compound, how does the Potency read?
Answer: inactive

Question: With CC(=O)N[C@@H](CCC(=O)O)C(=O)O as the compound, how does the Potency read?
Answer: inactive

Question: With CCCCNC(=O)NS(=O)(=O)c1ccc(N)cc1 as the compound, how does the Potency read?
Answer: inactive

Question: For Cc1cccc(C)c1NC(=O)CN1CCCCCC1, which Potency is on record?
Answer: inactive

Question: Which Potency does the source give for CCN(CC)CCOC(=O)C1(c2ccccc2)CCCC1 here?
Answer: inactive

Question: For CCC1Nc2cc(Cl)c(S(N)(=O)=O)cc2S(=O)(=O)N1 (stereo not given), which Potency is on record?
Answer: inactive

Question: Which Potency does the source give for CC[C@H](c1ccc(O)cc1)[C@@H](CC)c1ccc(O)cc1 here?
Answer: 27.6 µM (active)

Question: For COc1ccc(S(=O)(=O)N2c3ccc(Cl)cc3[C@@](O)(c3ccccc3Cl)[C@H]2C(=O)N2CCC[C@@H]2C(N)=O)cc1OC, which Potency is on record?
Answer: inactive

Question: With O=c1[nH]c(=O)n([C@H]2C[C@H](O)[C@@H](CO)O2)cc1F as the compound, how does the Potency read?
Answer: inactive
